Laboratory results taken from PubChem BioAssay (NCI).
This is part of a sample that, as a whole, favours compounds with a hit. Of some 83,000 tested, about 20% had one in any assay.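 A percent growth of 40 corresponds to 60% growth inhibition; 0 means no net growth; -100 means all cells died. Active threshold: below 10.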 A number with no mark means an inactive call. Activity calls are given as the source filed them.

How the values were obtained:
Assay in all cases: NCI-60 one-dose screen, 48 h (100 = growth as untreated, 0 = no growth, -100 = all killed)
Settings in all cases: 10 µM unless noted
NCI-H23 lung = tested on: NCI-H23 lung
NCI-H226 lung = tested on: NCI-H226 lung
NCI-H322M lung = tested on: NCI-H322M lung
HOP-62 NSCLC = tested on: HOP-62 NSCLC
NCI-H460 lung = tested on: NCI-H460 lung
HOP-92 NSCLC = tested on: HOP-92 NSCLC
NCI-H522 lung = tested on: NCI-H522 lung
A549/ATCC NSCLC = tested on: A549/ATCC NSCLC
786-0 renal = tested on: 786-0 renal
COLO 205 colon = tested on: COLO 205 colon

SMILES	growth (NCI-H23 lung)	growth (NCI-H226 lung)	growth (NCI-H322M lung) [%]	growth (HOP-62 NSCLC)	growth (NCI-H460 lung)	growth (HOP-92 NSCLC)	growth (NCI-H522 lung)	growth (A549/ATCC NSCLC)	growth (786-0 renal)	growth (COLO 205 colon)
O=C(/C=C/c1cc(Cl)ccc1Cl)Nc1ncc(Cc2ccc(Cl)cc2)s1	16.7%	26.1%	33.5	1.25% (active)	0.165% (active)	-10.6% (active)	-33.7% (active)	12.3%	0.237% (active)	-45.2% (active)
O=C(CCl)Nc1ccc(NC(=O)c2cc(Cl)ccc2O)c(Cl)c1	29%	59%	96	101%	67.1%	127%	-22.6% (active)	88.3%	88%	95.2%
N/C(=N\C(N)=N\c1nc2ccccc2s1)c1ccc(Cl)cc1	75.1%	77.8%	88.3	1.11% (active)	52.5%	84.6%	80.8%	20.9%	102%	104%
Cc1ccc2c(n1)C(=O)C(Cl)=C(Nc1ccc(C(C)C)cc1)C2=O	-56.9% (active)	61.4%	84.4	126%	79.7%	17.1%	-13.7% (active)	67.8%	75.6%	111%
N#Cc1nc(-c2ccccc2)oc1N1CCC(C2(C(F)(F)F)N=N2)CC1	91.6%	97%	107	113%	102%	90.1%	96.8%	99.8%	101%	103%
C#CCN(C)CCCOc1ccc(NC(=O)CCCCCCC(=O)NO)cc1Cl	28.1%	63.1%	26.5	30.1%	25.8%	-14% (active)	12.8%	20.5%	39.3%	-26.1% (active)
Cn1cc(-c2nnc(N)nc2-c2c[nH]c3ccc(Br)cc23)c2cc(Br)ccc21	98.3%	112%	104	106%	107%	111%	85.7%	104%	89.5%	116%
C/C(=C(/C)C1CC1CCNC1CCC(NC(=O)OC(C)(C)C)CC1)c1ccccc1 (stereo not given)	70.8%	80.1%	89.2	84.4%	57.6%	54.8%	68.6%	73.4%	65.6%	-56% (active)
O=C(CN1CCN(c2cc(=O)[nH]c3ccc(F)cc23)CC1)N(c1ccccc1)c1ccccc1	99.1%	103%	104	102%	104%	98.4%	98.3%	115%	96%	115%
O=C(CSc1nnc(-c2cccs2)n1-c1ccccc1)Nc1ccccc1F	90.8%	96.3%	103	76.9%	96.6%	93%	55%	89.6%	99.4%	70.8%
COC(=O)c1cccc(NC2=C(Cl)C(=O)c3nc(C)ccc3C2=O)c1	53.1%	87%	103	113%	101%	121%	65.1%	102%	98.2%	116%
C#Cc1nc(/C=C\CCCCCCC(=O)NO)cs1	-63.5% (active)	74.2%	78.4	79.7%	55.4%	-75.3% (active)	-59.8% (active)	67.6%	-78.5% (active)	84.7%
CCOC(=O)c1c(NCC(=O)Nc2cccc([N+](=O)[O-])c2)sc(C(C)=O)c1C	-40.7% (active)	-61.3% (active)	95	7.61% (active)	-29% (active)	-24.7% (active)	-32% (active)	-13.5% (active)	-15% (active)	-42.9% (active)
C#CCOc1ccccc1C(OC(=O)c1ccccc1)C(=O)NC(C)(C)C(C)(C)C (stereo not given)	82.4%	82.1%	90.4	88.4%	89.7%	71%	73.4%	74%	84.7%	85.1%
CCCCCCNC(=O)Oc1ccc(/C(=C(/C)c2ccc(OC)cc2)c2ccc(OCCN3CCCCCC3)cc2)cc1	20.4%	81%	82.1	-9.29% (active)	-67.9% (active)	63.4%	82.4%	45.7%	24.3%	-60.5% (active)
CC1=Cc2ccccc2OC12C=Cc1ccccc1O2 (stereo not given)	86.5%	91.7%	89.7	89.5%	104%	98.6%	97.2%	104%	105%	110%
CC(C)NC(=O)c1cc(-c2ccc(NC(=O)Nc3ccc(F)c(C(F)(F)F)c3)cc2)nc2cccnc12	93.2%	94.8%	107	80.8%	86.4%	90.1%	87.4%	86.8%	88.3%	114%
CC1=C(C)C(=O)C(Nc2ccc(C)cc2)=C(Br)C1=O	87.7%	86.5%	104	83.2%	102%	-35.8% (active)	96.1%	100%	106%	124%
C#C[C@]1(O)CC[C@H]2[C@@H]3CC=C4c5sc(N(C)c6ccccc6)nc5CC[C@]4(C)[C@H]3CC[C@@]21C	86.6%	96.4%	103	101%	61.9%	139%	87.2%	69%	57.1%	66.8%
CC(C)(C)Nc1nc2c(OCCc3ccccc3)cccn2c1-c1cccc(Oc2ccccc2)c1	11.1%	15.2%	15.8	11.1%	8.14% (active)	-12.8% (active)	-26.1% (active)	16.3%	8.48% (active)	-93.8% (active)
N#Cc1c(-c2ccc(F)cc2)cc(-c2c[nH]c3ccccc23)nc1-c1c[nH]c2ccccc12	100%	94%	106	101%	104%	93.4%	97%	101%	99.5%	113%
COc1ccc([C@@H]2C(=O)N(c3cc(OC)c(OC)c(OC)c3)[C@H]2c2ccc(OC)c(O)c2)cc1	28.9%	60.2%	42.7	31.3%	4.83% (active)	25.1%	-39.4% (active)	29%	6.33% (active)	-79.3% (active)
O=C(CSc1nnc(-c2ccc(Cl)cc2)n1-c1ccccc1)Nc1cccc(F)c1	23.6%	20.9%	36.7	50.3%	17.4%	57.8%	52.2%	2.72% (active)	0.989% (active)	80.1%
CC(C)Sc1nc(-c2ccccc2)c(C#N)c(N2CCOCC2)n1	65%	55.1%	38.1	63.7%	42.2%	73.2%	82.5%	37.2%	11.9%	74%
O=C1[C@@H]2Cc3c([nH]c4ccccc34)[C@H](c3ccc(Cl)cc3)N2C(=O)CN1C1CCN(Cc2ccccc2)CC1	74.1%	70.5%	59.2	75.7%	34.4%	41.4%	84.6%	38.8%	68.1%	53.4%
